Results on five molecules are retold here after PubChem BioAssay.

Values joined by “and” are separate entries in the source; they are usually repeats but may differ in a detail not shown here. Equal entries are not always repeated. Active and inactive are the calls of the source.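 Rule for the calls: active = normalized viability below 100% at a tested concentration; inactive = the rest.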

One assay is described as follows: ovarian cancer cell viability with rucaparib, profiling panel, oncology-focused library, rucaparib conditional (AID 1508598). The following applies: patient-derived ovarian cancer cells, CellTiter-Glo viability, 144 h; at 0.313 µM; OCI-C5x cells; without rucaparib; hits give low values. A general note: ATP-based viability assays read luminescence as a measure of living cells.
For the molecule `S=c1nc[nH]c2nc[nH]c12`, the viability – broadly, a read-out of living cells in per cent, often relative to untreated cells – was 91.6% (active).

Turning to `CC1=C(/C=C/C(C)=C/C=C/C(C)=C/C(=O)O)C(C)(C)CCC1`, the viability is 114% (inactive).

`O=c1[nH]cnc2[nH]ncc12`: the viability is 117% (inactive).

On to `O=C1c2c(O)ccc(O)c2C(=O)c2c(NCCNCCO)ccc(NCCNCCO)c21`, for which the viability is 57% (active) and 56.6% (active).

As to `CC(C)C(=O)Nc1ccc([N+](=O)[O-])c(C(F)(F)F)c1`, the viability was 109% (inactive).

Still in this assay, the particulars now being: patient-derived ovarian cancer cells, CellTiter-Glo viability, 144 h; at 0.313 µM; OCI-P5x cells; with rucaparib 20 µM; hits give low values; 100% = cells with rucaparib alone.
On to `S=c1nc[nH]c2nc[nH]c12`, for which the viability is 89.7% (active).

With `CC1=C(/C=C/C(C)=C/C=C/C(C)=C/C(=O)O)C(C)(C)CCC1`, the viability was 98.8% (active).

Regarding `O=c1[nH]cnc2[nH]ncc12`, the viability is 102% (inactive).

In the case of `O=C1c2c(O)ccc(O)c2C(=O)c2c(NCCNCCO)ccc(NCCNCCO)c21`, the viability was 25.3% (active) and 26% (active).

As to `CC(C)C(=O)Nc1ccc([N+](=O)[O-])c(C(F)(F)F)c1`, the viability was 109% (inactive).

The same assay, now with this note: patient-derived ovarian cancer cells, CellTiter-Glo viability, 144 h; at 0.313 µM; OCI-P5x cells; without rucaparib; hits give low values.
Consider `S=c1nc[nH]c2nc[nH]c12`, for which the viability is 86.1% (active).

For `CC1=C(/C=C/C(C)=C/C=C/C(C)=C/C(=O)O)C(C)(C)CCC1`, the viability was 109% (inactive).

Take `O=c1[nH]cnc2[nH]ncc12`: the viability is 105% (inactive).

On to `O=C1c2c(O)ccc(O)c2C(=O)c2c(NCCNCCO)ccc(NCCNCCO)c21`, for which the viability was 12.4% (active) and 12.3% (active).

As for `CC(C)C(=O)Nc1ccc([N+](=O)[O-])c(C(F)(F)F)c1`, the viability is 115% (inactive).

The same assay, now with this note: patient-derived ovarian cancer cells, CellTiter-Glo viability, 144 h; at 1.25 µM; OCI-C5x cells; with rucaparib 10 µM; hits give low values; 100% = cells with rucaparib alone.
`S=c1nc[nH]c2nc[nH]c12`: the viability was 105% (inactive).

`CC1=C(/C=C/C(C)=C/C=C/C(C)=C/C(=O)O)C(C)(C)CCC1`: the viability was 101% (inactive).

As for `O=c1[nH]cnc2[nH]ncc12`, the viability was 122% (inactive).

In the case of `O=C1c2c(O)ccc(O)c2C(=O)c2c(NCCNCCO)ccc(NCCNCCO)c21`, the viability was 13.3% (active) and 11.4% (active).

As to `CC(C)C(=O)Nc1ccc([N+](=O)[O-])c(C(F)(F)F)c1`, the viability is 107% (inactive).

The assay is the same for the next values; noted with them: patient-derived ovarian cancer cells, CellTiter-Glo viability, 144 h; at 1.25 µM; OCI-C5x cells; without rucaparib; hits give low values.
On to `S=c1nc[nH]c2nc[nH]c12`, for which the viability was 93.1% (active).

As for `CC1=C(/C=C/C(C)=C/C=C/C(C)=C/C(=O)O)C(C)(C)CCC1`, the viability was 115% (inactive).

`O=c1[nH]cnc2[nH]ncc12`: the viability was 114% (inactive).

Regarding `O=C1c2c(O)ccc(O)c2C(=O)c2c(NCCNCCO)ccc(NCCNCCO)c21`, the viability was 15% (active) and 15.4% (active).

Consider `CC(C)C(=O)Nc1ccc([N+](=O)[O-])c(C(F)(F)F)c1`, for which the viability was 118% (inactive).

The assay is the same for the next values; noted with them: patient-derived ovarian cancer cells, CellTiter-Glo viability, 144 h; at 1.25 µM; OCI-P5x cells; with rucaparib 20 µM; hits give low values; 100% = cells with rucaparib alone.
Turning to `S=c1nc[nH]c2nc[nH]c12`, the viability is 87.9% (active).

On to `CC1=C(/C=C/C(C)=C/C=C/C(C)=C/C(=O)O)C(C)(C)CCC1`, for which the viability is 92.2% (active).

Turning to `O=c1[nH]cnc2[nH]ncc12`, the viability is 91.4% (active).

`O=C1c2c(O)ccc(O)c2C(=O)c2c(NCCNCCO)ccc(NCCNCCO)c21`: the viability is 7.5% (active) and 9.35% (active).

`CC(C)C(=O)Nc1ccc([N+](=O)[O-])c(C(F)(F)F)c1`: the viability is 101% (inactive).

The assay is the same for the next values; noted with them: patient-derived ovarian cancer cells, CellTiter-Glo viability, 144 h; at 1.25 µM; OCI-P5x cells; without rucaparib; hits give low values.
Turning to `S=c1nc[nH]c2nc[nH]c12`, the viability was 80.6% (active).

For the molecule `CC1=C(/C=C/C(C)=C/C=C/C(C)=C/C(=O)O)C(C)(C)CCC1`, the viability was 105% (inactive).

On to `O=c1[nH]cnc2[nH]ncc12`, for which the viability was 105% (inactive).

Consider `O=C1c2c(O)ccc(O)c2C(=O)c2c(NCCNCCO)ccc(NCCNCCO)c21`, for which the viability was 6.58% (active) and 5.99% (active).

As to `CC(C)C(=O)Nc1ccc([N+](=O)[O-])c(C(F)(F)F)c1`, the viability was 113% (inactive).

The assay is the same for the next values; noted with them: patient-derived ovarian cancer cells, CellTiter-Glo viability, 144 h; at 5 µM; OCI-C5x cells; with rucaparib 10 µM; hits give low values; 100% = cells with rucaparib alone.
With `S=c1nc[nH]c2nc[nH]c12`, the viability was 126% (inactive).

For `CC1=C(/C=C/C(C)=C/C=C/C(C)=C/C(=O)O)C(C)(C)CCC1`, the viability is 101% (inactive).

For `O=c1[nH]cnc2[nH]ncc12`, the viability was 111% (inactive).

For `O=C1c2c(O)ccc(O)c2C(=O)c2c(NCCNCCO)ccc(NCCNCCO)c21`, the viability was 3.19% (active) and 2.94% (active).

Turning to `CC(C)C(=O)Nc1ccc([N+](=O)[O-])c(C(F)(F)F)c1`, the viability was 112% (inactive).

The same assay, now with this note: patient-derived ovarian cancer cells, CellTiter-Glo viability, 144 h; at 5 µM; OCI-C5x cells; without rucaparib; hits give low values.
On to `S=c1nc[nH]c2nc[nH]c12`, for which the viability is 107% (inactive).

On to `CC1=C(/C=C/C(C)=C/C=C/C(C)=C/C(=O)O)C(C)(C)CCC1`, for which the viability was 104% (inactive).

For the molecule `O=c1[nH]cnc2[nH]ncc12`, the viability was 109% (inactive).

Consider `O=C1c2c(O)ccc(O)c2C(=O)c2c(NCCNCCO)ccc(NCCNCCO)c21`, for which the viability was 2.31% (active) and 2.92% (active).

On to `CC(C)C(=O)Nc1ccc([N+](=O)[O-])c(C(F)(F)F)c1`, for which the viability is 133% (inactive).

Still in this assay, the particulars now being: patient-derived ovarian cancer cells, CellTiter-Glo viability, 144 h; at 5 µM; OCI-P5x cells; with rucaparib 20 µM; hits give low values; 100% = cells with rucaparib alone.
For `S=c1nc[nH]c2nc[nH]c12`, the viability is 79% (active).

Regarding `CC1=C(/C=C/C(C)=C/C=C/C(C)=C/C(=O)O)C(C)(C)CCC1`, the viability was 93.6% (active).

On to `O=c1[nH]cnc2[nH]ncc12`, for which the viability is 91.3% (active).

Take `O=C1c2c(O)ccc(O)c2C(=O)c2c(NCCNCCO)ccc(NCCNCCO)c21`: the viability was 6.35% (active) and 8.96% (active).

`CC(C)C(=O)Nc1ccc([N+](=O)[O-])c(C(F)(F)F)c1`: the viability was 104% (inactive).

The same assay, now with this note: patient-derived ovarian cancer cells, CellTiter-Glo viability, 144 h; at 5 µM; OCI-P5x cells; without rucaparib; hits give low values.
In the case of `S=c1nc[nH]c2nc[nH]c12`, the viability is 79.9% (active).

`CC1=C(/C=C/C(C)=C/C=C/C(C)=C/C(=O)O)C(C)(C)CCC1`: the viability was 99.6% (active).

As to `O=c1[nH]cnc2[nH]ncc12`, the viability was 98% (active).

Turning to `O=C1c2c(O)ccc(O)c2C(=O)c2c(NCCNCCO)ccc(NCCNCCO)c21`, the viability was 6.78% (active) and 6.39% (active).

Take `CC(C)C(=O)Nc1ccc([N+](=O)[O-])c(C(F)(F)F)c1`: the viability is 112% (inactive).
